Data on four molecules can be found in the supplement of paper PMC8728848.

Common to all, as to assay: glycan array binding signal (z-score within array); higher = stronger binding
What all share (settings): glycan notation: IUPAC condensed, linker removed

In test [1] the target is Fuc(a1-2)Gal(b1-3)GalNAc(b1-3)Gal(a1-4)Gal(b1-4)Glc. Put shortly:
(§1)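 From the Consortium for Functional Glycomics database, 3228 arrays were curated, keeping only those whose protein sequence was available. Binding is given as a within-array Z-score averaged across arrays sharing a protein sequence and across linkers. Negative Z-scores can be read as non-binding.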

In test [2] the target is Fuc(a1-2)Gal(b1-3)[Fuc(a1-4)]GlcNAc. A digest of the protocol: as §1
For test [3], the target named is Fuc(a1-2)[Gal(a1-3)]Gal. Put shortly:
as §1

Test [4] deals with Fuc(a1-3)[Gal3S(b1-4)]GlcNAc. A digest of the protocol: as §1
The target of test [5] is Gal(a1-4)Gal(b1-4)Gal. Put shortly:
as §1

Test [6] concerns the target Gal(a1-4)Gal(b1-4)GalNAc. A digest of the protocol:
as §1

Test [7] concerns the target Gal(a1-4)GlcNAc. A digest of the protocol: as §1
In test [8] the target is Gal(b1-3)GalNAc(b1-3)Gal(b1-4)Glc. Put shortly:
as §1

The target of test [9] is Gal(b1-4)GalNAc(b1-3)[Fuc(a1-2)]Gal(b1-4)GlcNAc. Put shortly:
as §1

Test [10] has as its target GalNAc(b1-3)Gal(a1-4)Gal(b1-4)GlcNAc. A digest of the protocol:
as §1

For test [11], the target named is GlcNAc(b1-3)[GlcNAc(b1-4)][GlcNAc(b1-6)]GlcNAc. Put shortly: as §1
Test [12] addresses GlcNAc(b1-3)[GlcNAc(b1-6)]GlcNAc. Put shortly: as §1
The target of test [13] is GlcNAc(b1-4)GlcNAc(b1-4)GlcNAc(b1-4)GlcNAc(b1-4)GlcNAc. A digest of the protocol: as §1
The target of test [14] is Man(a1-2)Man(a1-2)Man(a1-3)[Man(a1-2)Man(a1-6)[Man(a1-3)]Man(a1-6)]Man(b1-4)GlcNAc(b1-4)GlcNAc. A digest of the protocol: as §1
Test [15] concerns the target Man(a1-3)[Man(a1-6)]Man. A digest of the protocol: as §1
Test [16] has as its target Neu5Ac(a2-3)Gal(b1-3)GlcNAc6S. Put shortly:
as §1

For test [17], the target named is Neu5Ac(a2-8)Neu5Ac(a2-8)Neu5Ac(a2-3)[GalNAc(b1-4)]Gal(b1-4)Glc. A digest of the protocol:
as §1

The target in test [18] is Fuc(a1-2)Gal(b1-3)GalNAc(b1-3)Gal(b1-4)Glc. A digest of the protocol:
as §1

Test [19] concerns the target Fuc(a1-2)Gal(b1-4)Glc. A digest of the protocol:
as §1

For test [20], the target named is Fuc(a1-2)Gal(b1-4)GlcNAc(b1-3)Gal(b1-4)GlcNAc. A digest of the protocol: as §1
The target in test [21] is Gal(a1-6)Glc. A digest of the protocol: as §1
Test [22] has as its target Gal(b1-3)[Fuc(a1-4)]GlcNAc(b1-3)Gal(b1-4)GlcNAc. A digest of the protocol:
as §1

In test [23] the target is Gal(b1-3)[Neu5Ac(a2-6)]GlcNAc. A digest of the protocol: as §1
The target in test [24] is Gal(b1-3)[Neu5Ac(a2-6)]GlcNAc(a1-4)Gal(b1-4)Glc. A digest of the protocol:
as §1

In test [25] the target is GalNAc(b1-4)GlcNAc. Put shortly:
as §1

Test [26] has as its target GlcA(b1-6)Gal. Put shortly: as §1
Test [27] concerns the target GlcNAc(b1-3)Gal. A digest of the protocol: as §1
Test [28] deals with GlcNAc(b1-4)GlcNAc(b1-4)GlcNAc. A digest of the protocol: as §1
Test [29] concerns the target Man(a1-2)Man(a1-2)Man(a1-3)Man. Put shortly:
as §1

The target in test [30] is Man(a1-3)[Man(a1-6)]Man(b1-4)GlcNAc(b1-4)GlcNAc. Put shortly: as §1
The target in test [31] is Man(b1-4)GlcNAc. A digest of the protocol: as §1
Test [32] has as its target Fuc(a1-2)Gal(b1-4)[Fuc(a1-3)]GalNAc(b1-3)Gal(b1-4)[Fuc(a1-3)]GlcNAc. Put shortly: as §1
Test [33] deals with Fuc(a1-2)Gal(b1-4)[Fuc(a1-3)]GalNAc(b1-3)Gal(b1-4)[Fuc(a1-3)]GlcNAc(b1-3)Gal(b1-4)[Fuc(a1-3)]GalNAc. A digest of the protocol: as §1
Test [34] addresses Fuc(a1-2)[GalNAc(a1-3)]Gal(b1-4)[Fuc(a1-3)]GlcNAc. A digest of the protocol: as §1
Test [35] deals with Fuc(a1-3)[Gal(b1-4)]Glc6S. Put shortly:
as §1

The target of test [36] is Fuc(b1-3)GlcNAc. Put shortly: as §1
The target of test [37] is Gal(b1-2)Gal. A digest of the protocol: as §1
Test [38] has as its target Gal(b1-3)Gal. A digest of the protocol:
as §1

Test [39] concerns the target GlcA(b1-3)Gal. Put shortly:
as §1

Test [40] concerns the target Man(a1-2)Man(a1-2)Man(a1-6)[Man(a1-3)]Man. A digest of the protocol:
as §1

The target of test [41] is Man(a1-2)Man(a1-3)[Man(a1-6)]Man(a1-6)[Man(a1-2)Man(a1-3)]Man(b1-4)GlcNAc(b1-4)GlcNAc. Put shortly: as §1
Test [42] addresses Neu5Ac(a2-3)Gal(b1-3)GlcNAc. Put shortly: as §1
Test [43] deals with Neu5Ac(a2-3)Gal(b1-4)GlcNAc(b1-3)Gal(b1-3)GlcNAc. A digest of the protocol: as §1
For test [44], the target named is Neu5Ac(a2-8)Neu5Ac(a2-3)[GalNAc(b1-4)]Gal(b1-4)Glc. A digest of the protocol:
as §1

Test [45] concerns the target Neu5Gc(a2-3)Gal(b1-3)GlcNAc. Put shortly: as §1
Test [46] has as its target Fuc(a1-2)Gal(b1-3)GalNAc(b1-4)[Neu5Ac(a2-3)]Gal(b1-4)Glc. A digest of the protocol:
as §1

The target of test [47] is Fuc(a1-2)Gal(b1-4)[Fuc(a1-3)]GlcNAc. Put shortly: as §1
Test [48] has as its target Fuc(a1-2)[Gal(a1-3)]Gal(b1-4)Glc. A digest of the protocol:
as §1

Test [49] concerns the target Fuc(a1-3)[Gal(b1-4)]GlcNAc(b1-4)Gal(b1-4)[Fuc(a1-3)]GlcNAc(b1-4)Gal(b1-4)[Fuc(a1-3)]GlcNAc. A digest of the protocol: as §1
The target of test [50] is Gal(b1-3)GalNAc(b1-4)Gal(b1-4)Glc. A digest of the protocol:
as §1

The target of test [51] is Gal(b1-3)GalNAc(b1-4)[Neu5Ac(a2-3)]Gal(b1-4)Glc. A digest of the protocol: as §1
Test [52] deals with Gal4S(b1-4)GlcNAc. A digest of the protocol: as §1
Test [53] deals with Gal6S(b1-4)GlcNAc. A digest of the protocol:
as §1

For test [54], the target named is GlcNAc(b1-4)[GlcNAc(b1-6)]GalNAc. Put shortly: as §1
Test [55] addresses Neu5Ac(a2-3)Gal. A digest of the protocol: as §1
Test [56] addresses Neu5Ac(a2-3)Gal(b1-3)[Fuc(a1-4)]GlcNAc. Put shortly:
as §1

For test [57], the target named is Neu5Ac(a2-3)Gal(b1-4)GlcNAc. Put shortly:
as §1

Test [58] concerns the target Neu5Ac(a2-3)Gal6S(b1-4)[Fuc(a1-3)]GlcNAc. A digest of the protocol: as §1

Shown is part of a subset that was picked to be rich in the strongest signals.

B1: RNase 1 (Homo sapiens) (protein)
chain: KESRAKKFQRQHMDSDSSPSSSSTYCNQMMRRRNMTQGRCKPVNTFVHEPLVDVQNVCFQEKVTCKNGQGNCYKSNSSMHITDCRLTNGSRYPNCAYRTSPKERHIIVACEGSPYVPVHFDASVEDST
On to B1, for which the “glycan array binding signal (z-score)” value is 1.93 in test [1]; -0.174 in test [2]; -0.14 in test [3]; -0.168 in [4]; 7.93 in test [5]; 8.87 in test [6]. Besides, the “glycan array binding signal (z-score)” value is -0.225 in test [7]; 0.641 in [8]; -0.218 in test [9]; 0.455 in [10]; -0.069 in [11]; -0.116 in [12]. Also, the “glycan array binding signal (z-score)” value is -0.028 in [13]; -0.153 in [14]; -0.147 in [15]; -0.204 in [16]; -0.187 in test [17].

B2: TbCVNHOb (Tuber borchii) (protein)
chain: GSHIGPYMSFYASSEDVRTIEEGGRTWLVGRARRADGSWQDIKLDLDNIIGNRDGHLTWGEQNFTQSASDIRFNFEGGSNVPVLRAKLRNAAGGEQESDLNLGERLTNNNGDLVFN
In the case of B2, the “glycan array binding signal (z-score)” value was 2.01 in test [1]; 4.24 in test [18]; 0.347 in test [19]; -0.268 in test [20]; -0.469 in [4]; 4.24 in [5]. Moreover, the “glycan array binding signal (z-score)” value in [21] was 0.38; in test [22] it was -0.231; in test [23] it was -0.484; in test [24], 4.83; in [9] it was -0.367; in test [25], -0.366. The “glycan array binding signal (z-score)” value is -0.483 in test [26]; -0.16 in [27]; -0.077 in test [11]; -0.364 in [28]; 5.4 in test [29]; -0.449 in test [14]. Besides, the “glycan array binding signal (z-score)” value in test [30] was -0.197; in [31], 0.106; in [16], -0.045.

B3: MLTim-4 (Mus musculus), Q6U7R4 (protein)
chain: MSKGLLLLWLVTELWWLYLTPAASEDTIIGFLGQPVTLPCHYLSWSQSRNSMCWGKGSCPNSKCNAELLRTDGTRIISRKSTKYTLLGKVQFGEVSLTISNTNRGDSGVYCCRIEVPGWFNDVKKNVRLELRRAT
For the molecule B3, the “glycan array binding signal (z-score)” value in [1] was -0.142; in [32], -0.799; in test [33] it was 0.195; in [34] it was 0.41; in test [35], 2.31; in [36] it was -0.108. Moreover, the “glycan array binding signal (z-score)” value was 0.491 in test [5]; 1.47 in [37]; 0.543 in [38]; -0.991 in [9]; 6.6 in test [39]; 2.97 in test [26]. Moreover, the “glycan array binding signal (z-score)” value in [11] is -0.523; in test [40] it was 0.353; in test [41], -0.137; in test [31], 1.06; in test [42] it was -0.547; in test [16] it was 2.45. Further, the “glycan array binding signal (z-score)” value in [43] was -0.655; in test [44], -0.484; in test [17] it was -0.741; in test [45] it was -0.343.

B4: DC SIGN CRD (Homo sapiens), Q9NNX6 (protein)
chain: QPCPWEWTFFQGNCYFMSNSQRNWHDSITACKEVGAQLVVIKSAEEQNFLQLQSSRSNRFTWMGLSDLNQEGTWQWVDGSPLLPSFKQYWNRGEPNNVGEEDCAEFSGNGWNDDKCNLAKFWICKKSAWSHPQFEK
In the case of B4, the “glycan array binding signal (z-score)” value in [1] was -0.37; in test [46], -0.377; in test [32], 5.67; in test [33], 3.54; in test [47] it was 4.18; in [48], -0.339. For the same molecule, the “glycan array binding signal (z-score)” value is 5.8 in test [49]; -0.385 in test [50]; -0.363 in test [51]; -0.361 in test [52]; -0.39 in test [53]; -0.392 in test [26]. In addition, the “glycan array binding signal (z-score)” value in test [54] is -0.371; in test [14], 2.91; in test [55] it was -0.339; in [56] it was -0.076; in test [57] it was -0.387; in test [58], -0.394.
